Reference: ChEMBL document CHEMBL3988442, “University of Dundee, Small-Polar-MMV Screening Library” (2021)
Out of some 67,000 compounds screened, about 300 (0.45%) showed an effect of 50% or more. Many of the other results were omitted from the sample, so strong results are more common in it than they were.

target: Polyketide synthase Pks13 (Mycobacterium tuberculosis (strain ATCC 25618 / H37Rv)) (UniProt I6X8D2); experiment: Mycobacterium tuberculosis Polyketide synthase 13 Thioesterase (PKS13); type: functional; parameters: scale not given: in the data most compounds retested in dose-response had high values; details: 30 µM
Sequence (I6X8D2 whole entry): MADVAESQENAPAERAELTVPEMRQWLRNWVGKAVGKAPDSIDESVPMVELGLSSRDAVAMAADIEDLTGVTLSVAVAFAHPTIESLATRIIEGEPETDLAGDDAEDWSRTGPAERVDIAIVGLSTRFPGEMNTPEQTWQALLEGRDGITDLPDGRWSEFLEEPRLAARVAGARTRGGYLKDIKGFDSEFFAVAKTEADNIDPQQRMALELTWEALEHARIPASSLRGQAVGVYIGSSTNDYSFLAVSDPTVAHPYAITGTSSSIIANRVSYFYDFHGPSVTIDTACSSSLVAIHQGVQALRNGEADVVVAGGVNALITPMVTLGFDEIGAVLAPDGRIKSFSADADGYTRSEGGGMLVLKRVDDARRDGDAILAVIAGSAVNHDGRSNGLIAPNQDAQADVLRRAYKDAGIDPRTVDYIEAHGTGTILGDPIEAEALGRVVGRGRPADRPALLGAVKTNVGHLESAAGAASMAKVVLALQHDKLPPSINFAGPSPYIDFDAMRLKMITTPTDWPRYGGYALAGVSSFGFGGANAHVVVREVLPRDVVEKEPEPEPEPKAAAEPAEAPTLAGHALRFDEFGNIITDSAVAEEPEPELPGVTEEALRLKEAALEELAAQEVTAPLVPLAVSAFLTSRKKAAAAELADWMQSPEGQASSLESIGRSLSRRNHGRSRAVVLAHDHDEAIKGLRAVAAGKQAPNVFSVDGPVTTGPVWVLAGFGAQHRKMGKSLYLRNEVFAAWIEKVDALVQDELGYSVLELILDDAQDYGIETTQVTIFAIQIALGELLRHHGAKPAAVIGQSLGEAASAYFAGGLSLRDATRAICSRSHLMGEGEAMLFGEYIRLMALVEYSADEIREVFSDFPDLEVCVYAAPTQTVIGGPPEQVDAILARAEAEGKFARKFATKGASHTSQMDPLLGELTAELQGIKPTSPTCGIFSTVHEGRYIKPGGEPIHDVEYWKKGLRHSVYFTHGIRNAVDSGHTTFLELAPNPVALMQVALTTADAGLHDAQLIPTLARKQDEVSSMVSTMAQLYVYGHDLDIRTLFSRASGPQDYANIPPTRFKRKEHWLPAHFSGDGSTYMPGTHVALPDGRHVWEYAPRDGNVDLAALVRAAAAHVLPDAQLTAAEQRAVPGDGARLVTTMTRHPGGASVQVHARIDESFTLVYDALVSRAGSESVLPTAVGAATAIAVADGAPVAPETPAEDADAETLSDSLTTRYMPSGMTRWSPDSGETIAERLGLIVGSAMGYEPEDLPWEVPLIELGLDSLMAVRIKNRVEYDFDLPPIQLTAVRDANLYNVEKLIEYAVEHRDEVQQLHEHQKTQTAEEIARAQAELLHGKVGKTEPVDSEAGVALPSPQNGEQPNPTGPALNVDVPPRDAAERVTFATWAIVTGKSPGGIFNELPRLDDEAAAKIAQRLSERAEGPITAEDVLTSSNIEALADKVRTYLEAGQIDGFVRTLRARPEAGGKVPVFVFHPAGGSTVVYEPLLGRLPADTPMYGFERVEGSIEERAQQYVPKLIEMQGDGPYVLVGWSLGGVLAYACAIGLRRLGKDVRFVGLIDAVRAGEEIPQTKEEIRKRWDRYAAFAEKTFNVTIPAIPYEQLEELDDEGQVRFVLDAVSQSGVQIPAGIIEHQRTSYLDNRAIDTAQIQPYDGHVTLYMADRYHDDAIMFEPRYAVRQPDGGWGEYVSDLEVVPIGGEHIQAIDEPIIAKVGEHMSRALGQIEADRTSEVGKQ

Structure (SMILES)	Percent Effect
O=c1[nH]c(NCCCO)nc2c1C1(CCCC1)Cc1ccccc1-2	55.4%
CCN(Cc1nc2c(cnn2C)c(=O)[nH]1)c1ccccc1	66.8%
CCOc1ccc2[nH]c(=O)c(CN3CCCC3c3ccccn3)cc2c1 (centres undefined)	-32.9%
c1ccc(O[C@@H]2CN(Cc3nccs3)[C@@H]3CCCO[C@@H]32)nc1	-21.3%
Cn1nnc(NCc2ccc(-c3ccc(Br)cc3)o2)n1	13.4%
O=C(C1CCOCC1)N1C[C@H](OCc2cccnc2)[C@H]2COC[C@H]21	-10.6%
CN(C)CCNC(=O)[C@H]1C[C@H]2CN(c3ncccn3)C[C@H]2N1C	-18.5%
CNc1cncc(C2CCCN2C(=O)c2ccc3oc(=O)n(C)c3c2)n1 (centres undefined)	-18.4%
CN(C)CCO[C@H]1CN(C(=O)c2cscn2)[C@@H]2COC[C@H]12	4.36%
O=c1ccc2c(n1Cc1ccncc1)CCN(Cc1ccoc1)CC2	6.04%
O=C(Cn1ccc2cc(Br)ccc21)NC[C@@H]1CCCN2CCCC[C@H]12	-5.46%
O=C(CCn1cncn1)N1C[C@H]2CC[C@@H]1CN(Cc1ccncc1)C2	0.614%
O=C1OCCN1CC(=O)N1C[C@H]2CC[C@@H]1CN(C(=O)c1ccccn1)C2	-14.6%
CN(CC1CCCCC1)C(=O)c1ccc(-n2ncc(C#N)c2N)cc1	52.7%
Cc1cc(CN2CC[C@H]3C(=O)N(c4ccsc4)CCO[C@H]3C2)no1	-5.2%
Cc1nc(CO[C@H]2CN(Cc3ccccn3)[C@@H]3CCCO[C@H]23)cs1	1.71%
Cc1noc([C@]23COC[C@H]2CN(C(=O)COC2CCCC2)C3)n1	-5.31%
COc1ncccc1CN1C[C@H]2CCN(C(C)C)C[C@H]2C1	8.32%
NC(=O)C1CCN(c2cncc(-n3cccn3)n2)CC1	9.01%
CC(O)CN1CCC(CNCc2cccc(C(=O)N(C)C)c2)CC1 (centres undefined)	-0.155%
CC(C)CN1C[C@@H]2C(=O)N(C)C3(CCN(C(=O)C(C)C)CC3)[C@@H]2C1	-25.7%
Cc1nnc(N2CC[C@H]3C[C@@H](C(=O)NC4CCCC4)O[C@H]3C2)s1	-27.2%
CN(C)c1ccc(CN2C[C@H]3CC[C@@H]2CN(C2CCOCC2)C3)cn1	-33%
O=C(Cc1cccc(F)c1)N1CCc2ncnc(NC3CCC3)c2CC1	-11.9%
Cn1ccc(C(=O)NCc2cccc(Cn3ccnc3)c2)cc1=O	-52%
Cc1cc(C)n(-c2cncc(NCCNC(=O)c3cccnc3)n2)n1	2.44%
COc1cccc(CN2CCC3(CC2)CCN(c2ncc(C)cn2)C3)c1	-24.2%

Structure (SMILES)	Percent Effect
Cn1cc(N2C(=O)CC[C@@H]3[C@H]2CCN3Cc2cccc(C#N)c2)cn1	-11.3%
Cc1ccc2cc(CNCCCN3CCOCC3)c(=O)[nH]c2c1C	62.3%
Cc1oncc1C(=O)N1C[C@H](OCc2ccccn2)[C@H]2OCCC[C@H]21	-0.48%
Cc1cc(C)c2cc(CNC3CCCCC3)c3nn(C)c(=O)n3c2c1	10.2%
CC(C)N(CC(N)=O)C(=O)c1cnc(-c2ccc3c(c2)OCO3)s1	71.9%
COCCN1CCCC2(CCN(c3nccc4ccccc34)C2)C1=O (centres undefined)	10.3%
Cc1nc(N2CCCC2)ncc1C(=O)Nc1ccc(Br)cc1	-0.502%
c1ccc(CO[C@@H]2C[C@H]3CN(c4ncccn4)CCN3C2)nc1	-22%
CC1(c2[nH]ncc2C(N)=O)CCN(c2ncccn2)CC1	-9.79%
COCCN1C[C@@H]2CN(Cc3ccoc3)CCC[C@]2(C(=O)O)C1	-27.8%
N#Cc1cccc(N2CCCC(CO)(CCOc3ccccc3)C2)n1 (centres undefined)	132%
Cc1cnc(N2CCCC(O)C2)nc1-c1ccnn1C (centres undefined)	5.81%
O=S1(=O)C[C@@H]2[C@H](C1)N(Cc1cc(Cl)cc(Cl)c1)CCN2CC1CC1	-18.6%
O=C(CSc1ccccn1)N1CCN(CCO)[C@@H]2CS(=O)(=O)C[C@@H]21	0.423%
CCCn1c(N2CCCC2)nc2c(C)nn(C)c2c1=O	67%
O=C(c1cnccn1)N1CCN2C[C@H](Oc3cccnc3)C[C@H]2C1	-12.6%
Cc1nn(C)cc1-c1ccnc(N(C)Cc2cnn(C)c2)n1	-7.71%
COc1ccc2nc(C3CC3)cc(C(=O)NCC(=O)N(C)C)c2c1	-13.4%
CN(C)c1ncnc2c1CCN(C(=O)c1cccnc1)CC2	61.9%
CC(C)N(C)C[C@H]1C[C@@H]2CN(Cc3ccco3)C[C@@H]2O1	-28.7%
C[C@H]1C[C@H]2CN(S(=O)(=O)c3ccc(F)cc3)CC[C@@H]2O1	-20.4%
CC(=O)N1CCO[C@@H]2CN(C(=O)c3ccccc3)CC[C@@H]2C1	7.28%
CCCOc1ccc(Cl)cc1CNc1ncnc2oc(C)nc12	78.9%
O=S(=O)(NCC1CCN(c2cnccn2)CC1)c1cccs1	45.5%
CNC(=O)c1cc2c(nc1NC(C)C)CCNCC2	73.6%
CC(=O)N1[C@H](CN(C)C)C[C@@H]2CN(C(=O)c3cccc(F)c3)CC[C@@H]21	-7.05%
CNC(=O)CNC1CC2(CCN(c3ncccn3)CC2)c2ccccc21 (centres undefined)	61.9%
